Usually inhibition stands for the relative decrease from the control value, in per cent.

Active and inactive are the calls of the source.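 The calls were made as follows, unless noted: active = inhibition of the reporter signal at or above 50%; inactive = inhibition below 50%.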

From PubChem BioAssay come the findings set out here.

Experiment [1] in a line: inhibitors of TNFa-induced NFkB p65 translocation, primary screen, imaging, HUVEC, MLSMR starter and 10KST1 sets (AID 438;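 active = inhibition above 20% together with a positive visual image hit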;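 also: compound added about 3h40 before a 20 min TNFalpha stimulation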;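 as to inhibition: signal is the nuclear over cytoplasmic p65 intensity ratio per well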). The note with it: HUVEC TNFa-induced p65 nuclear translocation; cell count: measured here: nuclei count (cytotoxicity indicator), at 2.08 µM; inhibition: at 2 µM, stronger effect = higher value, 0% TNFa-plus-vehicle, 100% no-TNFa wells.
Experiment [2] can be described thus: inhibitors of mutant huntingtin aggregation, primary screen, imaging, exon1htt(103Q)mCFP cells, high-content imaging (AID 483;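 active = visual image review flags a hit and inhibition of aggregation exceeds 20%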;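 also: compound exposure lasted 3 days before fixation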;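 as to nuclei count: percent of the per-plate median nuclei count of sample wells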). The note with it: exon1htt(103Q)mCFP cell line, aggregate imaging, at 2 µM; inhibition of aggregation: stronger effect = higher value; nuclei count: measured here: cell count, toxicity.
The nature of experiment [3]: inhibitors of E-selectin induction by TNFa, primary screen, imaging, HUVEC, immunofluorescence, MLSMR starter and 10KST1 sets (AID 487;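 active = visually confirmed hit in the image check and inhibition above 20%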;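 as to inhibition: signal is fraction of cell area covered by stained E-selectin grains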;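 as to nuclei count: 100% = median nuclei count of all wells on the same plate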). The note with it: HUVEC TNFalpha-induced E-selectin immunofluorescence imaging, at 2 µM; inhibition: stronger effect = higher value; nuclei count: measured here: cell number, toxicity.
In experiment [4] the target is Voltage-gated potassium channel subunit beta-2 (Rattus norvegicus) (UniProt P62483). The experiment is described as follows: KvBeta enzyme negative modulators, primary screen, biochemical, NADPH fluorescence (AID 622;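 active = fluorescence slope higher than the sample average by over 3 SD, cut at about -0.22 in these data, passing the limit was not always enough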;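 also: slope of raw intensity against log time taken from 70 to 1610 s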). The note with it: recombinant KvBeta, 4-cyanobenzaldehyde reduction, at 10 µM, stronger effect = higher value.
The target is the same in experiment [5]. The experiment is described as follows: KvBeta positive modulators, primary screen, biochemical, NADPH fluorescence (AID 623;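 active = NADPH fluorescence slope more negative than the mean of all samples by about 3 SD, 99.7% confidence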;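 also: fluorescence intensity change per second fitted from 20 to 320 s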). The note with it: Recombinant KvBeta, NADPH fluorescence decrease slope, 10 min; at 10 µM; stronger effect = lower value.
Experiment [6] has as its target Alpha-2C adrenergic receptor (Homo sapiens) (UniProt P18825). Briefly: modulators of alpha2C/GIRK thallium flux, primary screen, cell-based, HEK293 alpha2C/GIRK1/2 (AID 624;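 active = fluorescence slope after compound addition differing from the mean of all screened samples at 99.7% confidence, in either direction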;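 also: slope of fluorescence ratio to pre-addition baseline per second over 15 to 24 s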). The note with it: thallium flux BTC fluorescence, at 10 µM, actives lie on both sides.
Experiment [7] is described as follows: inhibitors of Sendai virus-induced IRF3 signaling, primary screen, TLR/RLR signaling modifier project, cell-based, Sendai virus stimulus, luciferase, 10K MLSCN set (AID 602276;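 active = inhibition at or above 50% at 10 µM; inactive = inhibition below 50%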;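 also: firefly luciferase from ISG56 promoter only with Renilla not read in this screen; 0% = Sendai virus plus DMSO and 100% = medium plus DMSO without virus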). The note with it: HEK293 RL24 IRF3 luciferase reporter, at 10 µM, stronger effect = higher value. A general note: A reporter such as luciferase makes a cellular process visible.
Experiment [8] in a line: inhibitors of poly I:C-induced TLR3 signaling, primary screen, cell-based, poly I:C stimulus, luciferase, 10K MLSCN set (AID 602277). The note with it: HEK293-TLR3 RL24 IRF3 luciferase reporter, at 10 µM, stronger effect = higher value.

Alpha-2C adrenergic receptor (Homo sapiens), sequence (P18825 whole entry, looked up): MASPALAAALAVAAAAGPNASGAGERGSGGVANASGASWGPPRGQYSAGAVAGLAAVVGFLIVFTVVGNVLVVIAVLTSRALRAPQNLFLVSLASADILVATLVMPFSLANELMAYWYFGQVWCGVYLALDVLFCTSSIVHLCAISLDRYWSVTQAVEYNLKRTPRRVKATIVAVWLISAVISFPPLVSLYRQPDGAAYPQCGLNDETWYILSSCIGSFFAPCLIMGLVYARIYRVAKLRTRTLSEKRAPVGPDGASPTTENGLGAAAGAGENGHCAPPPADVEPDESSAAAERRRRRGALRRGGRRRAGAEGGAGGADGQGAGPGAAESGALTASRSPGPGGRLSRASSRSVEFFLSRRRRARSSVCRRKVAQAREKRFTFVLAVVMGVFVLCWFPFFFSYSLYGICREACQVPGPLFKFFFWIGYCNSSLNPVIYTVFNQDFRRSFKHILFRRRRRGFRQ
Voltage-gated potassium channel subunit beta-2 (Rattus norvegicus), sequence (P62483 whole entry, looked up): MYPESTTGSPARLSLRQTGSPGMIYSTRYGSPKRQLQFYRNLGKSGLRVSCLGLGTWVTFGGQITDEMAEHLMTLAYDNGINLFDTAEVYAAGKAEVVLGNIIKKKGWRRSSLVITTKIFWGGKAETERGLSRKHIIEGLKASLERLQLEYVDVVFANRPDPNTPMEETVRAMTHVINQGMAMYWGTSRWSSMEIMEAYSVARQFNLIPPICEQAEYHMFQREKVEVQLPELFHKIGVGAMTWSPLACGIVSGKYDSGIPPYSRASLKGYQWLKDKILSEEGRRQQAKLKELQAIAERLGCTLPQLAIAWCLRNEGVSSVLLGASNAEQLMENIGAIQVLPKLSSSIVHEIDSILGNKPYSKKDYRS

As for `COc1cccc(N(C(=O)c2ccco2)C(C(=O)NC2CCCC2)c2ccc(N(C)C)cc2)c1` (centres undefined), the cell count in experiment [1] was 582. The inhibition in experiment [1] is -1.6% (inactive); in experiment [3] it was 5.4% (inactive); in experiment [7], 6.61% (inactive); in experiment [8], 15.9% (inactive). Besides, the inhibition of aggregation in experiment [2] is -38.4% (inactive). Moreover, the nuclei count in experiment [2] was 98.6%; in experiment [3], 77.9%. The fluorescence slope in experiment [4] is -0.44 (inactive). The NADPH fluorescence slope in experiment [5] was -0.000142 (inactive). Further, in experiment [6], the slope is 0.00648 (inactive).
For `O=C(CSc1nnc(-c2ccccc2)o1)N1CCc2ccccc2C1`, in experiment [1], the cell count was found to be 400. The inhibition in experiment [1] was -4.2% (inactive); in experiment [3] it was -104% (inactive); in experiment [7] it was 7.64% (inactive); in experiment [8], 22.9% (inactive). Also, the inhibition of aggregation in experiment [2] is 2.7% (inactive). In addition, the nuclei count in experiment [2] stood at 101%; in experiment [3] it was 121%. Also, the fluorescence slope in experiment [4] was -0.382 (inactive). For the same compound, the NADPH fluorescence slope in experiment [5] is -6.2e-05 (inactive). For the same compound, in experiment [6], the slope was 0.00577 (inactive).
On to `Nc1nc2n(n1)C(c1cccc(Cl)c1)CC(c1ccc(F)cc1)N2` (centres undefined), for which the cell count in experiment [1] stood at 678. Also, the inhibition in experiment [1] was -12.4% (inactive); in experiment [3], -13.6% (inactive); in experiment [7] it was 11.8% (inactive); in experiment [8], 25.8% (inactive). Further, in experiment [2], the inhibition of aggregation was -13.4% (inactive). Also, the nuclei count in experiment [2] turned out to be 100%; in experiment [3], 106%. Besides, the fluorescence slope in experiment [4] is -0.42 (inactive). Also, in experiment [5], the NADPH fluorescence slope is -3.8e-05 (inactive). In addition, the slope in experiment [6] was 0.00636 (inactive).
On to `CCC(C(=O)Nc1ncccn1)(C(F)(F)F)C(F)(F)F`, for which the cell count in experiment [1] was determined as 218. Also, the inhibition was 2% (inactive) in experiment [1], -2.6% (inactive) in experiment [3], -24.5% (inactive) in experiment [7] and -0.327% (inactive) in experiment [8]. For the same compound, the inhibition of aggregation in experiment [2] was 25.4% (inactive). For the same compound, the nuclei count stood at 93.4% in experiment [2] and 110% in experiment [3]. In addition, the fluorescence slope in experiment [4] is -0.499 (inactive). In addition, the NADPH fluorescence slope in experiment [5] was 5.3e-05 (inactive). For the same compound, the slope in experiment [6] was 0.00586 (inactive).
For the compound `O=C(Nc1ccc2c(c1)OCCO2)c1cnc2n(c1=O)CCS2`, in experiment [1], the cell count was 550. Further, the inhibition in experiment [1] was -2.3% (inactive); in experiment [3], -8.2% (inactive); in experiment [7], -79.9% (inactive); in experiment [8], -177% (inactive). The inhibition of aggregation in experiment [2] is 9.3% (inactive). Also, the nuclei count in experiment [2] came out at 78.2%; in experiment [3], 98.4%. In addition, the fluorescence slope in experiment [4] was -0.57 (inactive). In experiment [5], the NADPH fluorescence slope was -5.8e-06 (inactive). For the same compound, in experiment [6], the slope was 0.00627 (inactive).
As to `COc1ccc2ccccc2c1CN1CCCC(CO)C1` (centres undefined), in experiment [1], the cell count is 745. Also, the inhibition in experiment [1] is 3.4% (inactive); in experiment [3] it was 53% (inactive); in experiment [7], 16% (inactive); in experiment [8], 35.4% (inactive). In addition, in experiment [2], the inhibition of aggregation is 4.4% (inactive). In addition, the figures for the nuclei count in experiment [2] and in experiment [3] were 110% and 97.2%, respectively. In experiment [4], the fluorescence slope is -0.422 (inactive). For the same compound, in experiment [5], the NADPH fluorescence slope was -8.2e-05 (inactive). The slope in experiment [6] was 0.00503 (inactive).
Turning to `CN(C)S(=O)(=O)c1ccc(S(=O)(=O)N(Cc2ccco2)Cc2ccccc2Cl)cc1`, the cell count in experiment [1] is 478. For the same compound, the inhibition in experiment [1] is 4% (inactive); in experiment [3] it was -58.4% (inactive); in experiment [7], 4.31% (inactive); in experiment [8], 53.4% (active). Besides, the inhibition of aggregation in experiment [2] was 0.8% (inactive). In addition, the nuclei count was 98.9% in experiment [2] and 99.8% in experiment [3]. Also, in experiment [4], the fluorescence slope was -0.523 (inactive). Further, the NADPH fluorescence slope in experiment [5] was 8.8e-06 (inactive). In addition, in experiment [6], the slope is 0.00696 (inactive).
Consider `Cc1cc(NC(=O)CSc2nccn2-c2ccc(Cl)cc2)no1`, for which, in experiment [1], the cell count is 505. The inhibition in experiment [1] is 4.2% (inactive); in experiment [3] it was -65.5% (inactive); in experiment [7], -5.68% (inactive); in experiment [8] it was -15.6% (inactive). Moreover, the inhibition of aggregation in experiment [2] was -6.1% (inactive). The nuclei count stood at 106% in experiment [2] and 120% in experiment [3]. Further, in experiment [4], the fluorescence slope is -0.554 (inactive). In addition, the NADPH fluorescence slope in experiment [5] is -8.5e-06 (inactive). Also, the slope in experiment [6] was 0.00588 (inactive).
With `CC(NC(=O)c1ccc2c(c1)OCO2)C(c1cccs1)N1CCOCC1` (centres undefined), in experiment [1], the cell count was 462. Further, the inhibition in experiment [1] was -6.6% (inactive); in experiment [3], -29.4% (inactive); in experiment [7], 12.6% (inactive); in experiment [8], 15.4% (inactive). Further, the inhibition of aggregation in experiment [2] was 17.3% (inactive). The nuclei count in experiment [2] is 113%; in experiment [3] it was 115%. In addition, in experiment [4], the fluorescence slope was -0.618 (inactive). In addition, the NADPH fluorescence slope in experiment [5] was 2.3e-05 (inactive). In experiment [6], the slope is 0.00632 (inactive).
`CCOc1ccc(NC(=O)CCN2CCN(c3ccccc3)CC2)cc1`: the cell count in experiment [1] stood at 696. Further, the inhibition is -6.4% (inactive) in experiment [1], -44.6% (inactive) in experiment [3], 20.2% (inactive) in experiment [7] and 16.6% (inactive) in experiment [8]. In addition, the inhibition of aggregation in experiment [2] was 8.3% (inactive). The figures for the nuclei count in experiment [2] and in experiment [3] were 101% and 105%, respectively. The fluorescence slope in experiment [4] was -0.261 (inactive). Further, the NADPH fluorescence slope in experiment [5] is -1.2e-05 (inactive). Moreover, the slope in experiment [6] was 0.00485 (inactive).
Regarding `O=C(CSc1nnnn1C1CCCC1)N1CCN(C(=O)c2ccco2)CC1`, the cell count in experiment [1] stood at 367. Further, the inhibition was -10.3% (inactive) in experiment [1], -54.2% (inactive) in experiment [3], -2.14% (inactive) in experiment [7] and 16.4% (inactive) in experiment [8]. Moreover, the inhibition of aggregation in experiment [2] is 2% (inactive). In addition, the nuclei count worked out at 105% in experiment [2] and 107% in experiment [3]. In addition, the fluorescence slope in experiment [4] is -0.483 (inactive). Moreover, in experiment [5], the NADPH fluorescence slope is -2.2e-05 (inactive). Further, the slope in experiment [6] is 0.00599 (inactive).
For the compound `CC(C)OC(=O)C1C2C=CC3(CN(Cc4cccs4)C(=O)C13)O2` (centres undefined), the cell count in experiment [1] worked out at 469. Moreover, the inhibition in experiment [1] was 5% (inactive); in experiment [3], -92.4% (inactive); in experiment [7], 20.6% (inactive); in experiment [8] it was 32.2% (inactive). The inhibition of aggregation in experiment [2] is 0.9% (inactive). Moreover, the nuclei count in experiment [2] came out at 83.9%; in experiment [3] it was 111%. Further, the fluorescence slope in experiment [4] is -0.533 (inactive). The NADPH fluorescence slope in experiment [5] was -1.6e-05 (inactive). In addition, in experiment [6], the slope is 0.005 (inactive).
With `CN(CC(=O)Nc1ccc(F)c(Cl)c1)S(=O)(=O)c1cccc2nsnc12`, the cell count in experiment [1] is 615. The inhibition in experiment [1] was -19.8% (inactive); in experiment [3] it was -18.3% (inactive); in experiment [7], -14.7% (inactive); in experiment [8] it was 98.7% (active). In addition, in experiment [2], the inhibition of aggregation was 5.8% (inactive). Moreover, the nuclei count stood at 64.7% in experiment [2] and 108% in experiment [3]. Moreover, the fluorescence slope in experiment [4] is -0.34 (inactive). Besides, in experiment [5], the NADPH fluorescence slope is -3.5e-05 (inactive). Also, the slope in experiment [6] was 0.00478 (inactive).
`Cc1nc(SCc2ccc(Br)cc2)[nH]c(=O)c1C`: the cell count in experiment [1] came out at 755. The inhibition was 0.8% (inactive) in experiment [1], -44.8% (inactive) in experiment [3], 3.06% (inactive) in experiment [7] and 29.5% (inactive) in experiment [8]. The inhibition of aggregation in experiment [2] was -11.8% (inactive). Besides, the nuclei count came out at 76.4% in experiment [2] and 117% in experiment [3]. The fluorescence slope in experiment [4] is -0.452 (inactive). In addition, the NADPH fluorescence slope in experiment [5] was -2.5e-05 (inactive). Moreover, the slope in experiment [6] is 0.00691 (inactive).
